Test results reported in ChEMBL document CHEMBL3988442, “University of Dundee, Small-Polar-MMV Screening Library” (2021).
Out of some 69,000 compounds screened, about 1,000 (1.4%) showed an effect of 50% or more. This is one part of a sample in which strong results are shown more often than they occur.

Tested on: Leishmania donovani
Experiment: Leishmania intramacrophage assay
Type: functional, organism-based
Set-up: scale not given: in the data most compounds retested in dose-response had high values

Cc1ccc2c(c1)cc(CN1CC[C@](C)(O)[C@H](C)C1)n2C
Percent Effect (30.3 µM, […]): 50.4%

CC(C(=O)N1CCN(CCOc2ccccc2)CC1)n1cncn1 (configuration not stated)
Percent Effect (30.3 µM, […]): 10.7%

CCOCC1CN(S(=O)(=O)C2CC2)Cc2cnn(C)c21 (configuration not stated)
Percent Effect (30.3 µM, […]): -42.59%

CN(CC(=O)N1CCCC1)C(=O)c1ccccc1Nc1ccccc1
Percent Effect (30.3 µM, […]): -2.979%

CCc1cnc(N)nc1N[C@@H](C)c1ncccc1C
Percent Effect (30.3 µM, […]): 22.19%

CCc1cnc(N)nc1NC(C)c1cnn(C)c1 (configuration not stated)
Percent Effect (30.3 µM, […]): 1.659%

CCc1cnc(N)nc1NC(C)c1ccc(C)c(C)c1 (configuration not stated)
Percent Effect (30.3 µM, […]): 88.85%

CC(C)OC[C@H]1CCC[C@]12CN(S(=O)(=O)c1cn(C)cn1)CCO2
Percent Effect (30.3 µM, […]): 9.701%

NC(c1ccc(F)cc1)c1cccs1 (configuration not stated)
Percent Effect (30.3 µM, […]): 6.777%

CN(C)CCO[C@@H]1CC[C@H]2[C@H]1OCCN2C(=O)c1ccccc1F
Percent Effect (30.3 µM, […]): 24.56%

CC(C)c1nccc(CN2CCCC(O)(CN3CCCC3)C2)n1 (configuration not stated)
Percent Effect (30.3 µM, […]): -4.495%

CC(C)c1nccc(CN2CCC(O)(CN3CCCCC3)C2)n1 (configuration not stated)
Percent Effect (30.3 µM, […]): 18.94%

CC(C)c1nccc(C2(c3ccccc3Cl)CCNCC2)n1
Percent Effect (30.3 µM, […]): 86.79%

CC(C)(C)c1nccc(C2(c3ccccc3Cl)CCNCC2)n1
Percent Effect (30.3 µM, […]): 98.02%

Clc1ccccc1C1(c2ccnc(-c3ncccn3)n2)CCNCC1
Percent Effect (30 µM, 30.03 µM): 15.9%

O=c1[nH]cccc1-c1nccc(C2(c3ccccc3Cl)CCNCC2)n1
Percent Effect (30.3 µM, […]): 3.768%

CCC1C(=O)NCCN1c1ccnc(C(C)(C)C)n1 (configuration not stated)
Percent Effect (30.3 µM, […]): -23.65%

Clc1ccccc1C1(c2ccnc(-c3ccncc3)n2)CCNCC1
Percent Effect (30 µM, 30.03 µM): 69.77%

CC(C)CSCCN1CCN(S(C)(=O)=O)CC1
Percent Effect (30.3 µM, […]): -11.46%

O=C(c1ccccc1)N1C[C@@H]2CC[C@H](C1)N(C(=O)CN1CCOCC1)C2
Percent Effect (30.3 µM, […]): 12.92%

CCNc1c(C#N)c(=O)n(C)c(=O)n1C
Percent Effect (30.3 µM, […]): 22.41%

OC1CCN(c2ccnc(NCCc3ccccc3Cl)n2)C1 (configuration not stated)
Percent Effect (30.3 µM, […]): 64.18%

OC1CCN(c2ccnc(NCCN3CCc4ccccc4C3)n2)C1 (configuration not stated)
Percent Effect (30.3 µM, […]): 47%

OC1CCN(c2ccnc(NCCc3ccccc3Cl)n2)CC1
Percent Effect (30.3 µM, […]): -1.281%

Cn1cc(C(=O)Nc2cccc(CCN3CCCC3)c2)ccc1=O
Percent Effect (30.3 µM, […]): 25.83%

Cc1ccc(F)c(C(=O)Nc2cccc(CCN3CCCC3)c2)c1
Percent Effect (30.3 µM, […]): 51.62%

Cc1cc(=O)c(C(=O)Nc2cccc(CCN3CCCC3)c2)c[nH]1
Percent Effect (30.3 µM, […]): 12.01%

CN(C(=O)c1cccc2[nH]ncc12)C1CCN(c2ccccn2)CC1
Percent Effect (30 µM, 30.03 µM): -37.63%

COc1c(C)cc(CNCc2ccnc(N3CCOCC3)c2)cc1C.Cl
Percent Effect (30 µM): 54.99%

COc1cc(CNCc2ccnc(N3CCOCC3)c2)cc(OC)c1
Percent Effect (30 µM): 28.31%

COc1cc(CNCc2ccnc(N3CCOCC3)c2)cc(Cl)c1OC
Percent Effect (30 µM, 30.03 µM): 26.59%

O=C(CCc1ccco1)Nc1ncn(CC(=O)N2CCCCCC2)n1
Percent Effect (30.3 µM, […]): 4.673%

Cn1ncc2c(N[C@H]3CCCC[C@@H]3O)nc(C(C)(C)C)nc21
Percent Effect (30.3 µM, […]): 44.26%

Cn1ncc2c(N[C@H]3CC[C@@H](N)CC3)nc(C(C)(C)C)nc21
Percent Effect (30.3 µM, […]): 100.6%

Cn1ncc2c(NC3CCCN(C(=O)C4CC4)C3)nc(C(C)(C)C)nc21 (configuration not stated)
Percent Effect (30.3 µM, […]): -38.63%

CSCC[C@@H]1CN2CCC[C@H]2CN1Cc1cn(C)nc1C
Percent Effect (30.3 µM, […]): -2.658%

O=C(COCc1nc(-c2ccncc2)no1)N1CCCC1
Percent Effect (30 µM, 30.03 µM): 18.4%

O=C(COCc1nc(-c2ccncc2)no1)N1CCCCC1
Percent Effect (30.3 µM, […]): -11.93%

CC1CCCCN1C(=O)COCc1nc(-c2ccncc2)no1 (configuration not stated)
Percent Effect (30.3 µM, […]): 55.9%

O=C(Nc1cccc(F)c1)C1CCN(Cc2noc(C3CC3)n2)CC1
Percent Effect (30.3 µM, […]): 33.46%

CN(Cc1ccc(C(=O)O)cc1)C(=O)c1sccc1OC(F)F
Percent Effect (30.3 µM, […]): 18.71%

CCC1(CO)CCN(C(=O)c2cc(COc3ccccc3F)[nH]n2)CC1
Percent Effect (30.3 µM, […]): -10.91%

CCC1(CO)CCCN(C(=O)c2cc(COc3ccccc3F)[nH]n2)C1 (configuration not stated)
Percent Effect (30.3 µM, […]): -9.881%

CCC1(CO)CCCN(C(=O)c2cc(COc3cccc(F)c3)[nH]n2)C1 (configuration not stated)
Percent Effect (30.3 µM, […]): 65.29%

Cc1cccc(CN2CCn3c(COc4ncccn4)nnc3C2)n1
Percent Effect (30.3 µM, […]): 26.49%

COCCn1cc(CCC(=O)Nc2c(C)nn(C)c2C)c2ccccc21
Percent Effect (30.3 µM, […]): -5.699%

CC(C)c1nc(CN(C)C2CCN(CCc3ccncc3)C2)no1 (configuration not stated)
Percent Effect (30 µM): 35.17%

CC(C)C[C@@H](N)C(=O)N(C)Cc1csc(C(C)C)n1
Percent Effect (30.3 µM, […]): 18.19%

CC(C)c1nc(CN(C)C(=O)[C@H](N)Cc2ccc(Cl)cc2)cs1
Percent Effect (30.3 µM, […]): 64.25%

CC(C)c1nc(CN(C)C(=O)C(O)c2ccc(Cl)cc2)cs1 (configuration not stated)
Percent Effect (30.3 µM, […]): -6.394%

CN1CCN(C(=O)CC2CCN(CCc3ccccn3)CC2)CC1
Percent Effect (30 µM, 30.03 µM): 28.67%

COC[C@@H]1CCCN1C(=O)c1cc(-c2cccc(OC)c2)n[nH]1
Percent Effect (30.3 µM, […]): 15.97%
